High-throughput results deposited in PubChem by several laboratories.
hDAT+cocaine – changed hDAT dopamine uptake under cocaine IC80, either direction, primary screen, cocaine antagonist project, cell-based, LLC-PK1 hDAT, [14C]-dopamine uptake, MLSMR | Sodium-dependent dopamine transporter (Homo sapiens), Q01959 | B-score at 10 µM | 110,000 tested, 1.3% active | LLC-PK1 hDAT cells, [14C]-dopamine uptake with cocaine IC80; actives deviate in either direction;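 active means Z score or B-score, a plate-position-corrected score, falls beyond the plate's 99.7% confidence bounds, in either direction; inactive means both scores lie inside the 99.7% bounds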;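 further: scored against the spread of the other compound wells on the same plate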
CD11b adhes enh – enhancers of CD11b/CD18 adhesion to fibrinogen, primary screen, K562 cells, luminescence; ATPlite luminescence; activation, % at 10 µM; 93,000 tested, 0.07% active;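 active means 10 µM primary screen giving 50% or more activity, confirmed by 40% or more on retest at that dose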
Target sequence (P05107 whole entry, looked up, other chains not shown): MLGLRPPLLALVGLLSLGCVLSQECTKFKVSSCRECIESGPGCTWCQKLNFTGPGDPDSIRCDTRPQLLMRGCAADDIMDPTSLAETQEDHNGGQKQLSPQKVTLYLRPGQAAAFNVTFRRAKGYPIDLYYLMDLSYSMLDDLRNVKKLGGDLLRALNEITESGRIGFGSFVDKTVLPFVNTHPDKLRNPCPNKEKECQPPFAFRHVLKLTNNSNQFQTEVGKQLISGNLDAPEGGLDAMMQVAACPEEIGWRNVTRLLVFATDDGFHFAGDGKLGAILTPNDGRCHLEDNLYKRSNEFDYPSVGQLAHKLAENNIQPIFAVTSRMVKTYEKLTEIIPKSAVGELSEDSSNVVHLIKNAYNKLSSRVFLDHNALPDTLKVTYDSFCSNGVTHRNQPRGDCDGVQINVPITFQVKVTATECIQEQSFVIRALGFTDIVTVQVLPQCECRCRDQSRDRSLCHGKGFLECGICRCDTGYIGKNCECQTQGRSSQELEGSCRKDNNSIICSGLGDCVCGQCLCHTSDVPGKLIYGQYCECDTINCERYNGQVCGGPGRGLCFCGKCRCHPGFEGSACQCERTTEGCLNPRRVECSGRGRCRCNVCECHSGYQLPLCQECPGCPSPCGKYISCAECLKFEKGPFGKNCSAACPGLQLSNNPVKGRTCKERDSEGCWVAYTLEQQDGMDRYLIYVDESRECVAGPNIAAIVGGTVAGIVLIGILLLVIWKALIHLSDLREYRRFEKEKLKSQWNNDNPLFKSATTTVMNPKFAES
CD11b adhes inh – inhibitors of CD11b/CD18 adhesion to fibrinogen, primary screen, K562 cells, luminescence; inhibition, % at 10 µM; 93,000 tested, 0.54% active; ATPlite luminescence; Mn2+ added to activate the integrin; Integrin beta-2 (Homo sapiens) + Integrin alpha-M (Homo sapiens), P05107+P11215;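 active means primary inhibition of 50% or more at 10 µM, then 40% or more on retest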
FAK inh – FAK kinase inhibitors, primary screen, biochemical. Focal adhesion kinase 1 (Homo sapiens), Q05397. biochemical FAK kinase activity assay. inhibition, %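 (tested at 7 µM)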. 97,000 tested, 0.84% active. AID 727, 2007; in the data active means inhibition above about 19%;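 further: 0% = DMSO and 100% = reference compound high control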
D1 allo mod – D1 CRE-luciferase signal change, two-sided – cell-based, HEK293 D1, dopamine EC30, D1 allosteric modulator project, primary screen | B-score at 10 µM | dopamine EC30 potentiation; actives deviate in either direction | 58,000 tested, 5.9% active | D(1A) dopamine receptor (Homo sapiens), P21728;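 active means luminescence count or its row- and column-corrected plate score outside the 99.7% band of the plate's sample wells, on either side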
PTK2B oligo ant – antagonists of Pyk2 self-association, primary screen, Q293 cells, FERM NanoBiT luminescence, HTS. AID 1347419, 2020. active compounds read low. 99,000 tested, 0.83% active. z-score (the deposit names both 25 µM and 10 µM);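 active means Z-score of -3 or lower, scaled per plate to the spread of control and sample wells; inactive means z-score above -3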;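 further: negative z-score means lost luminescence so less FERM oligomerization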
D1 mod confirm – D1 receptor positive allosteric modulators, retest, confirmation, cell-based, HEK293 D1, CRE-luciferase, duplicate; luminescence at 10 µM; dopamine EC30 potentiation; active compounds read high; shares compounds with D1 allo mod; 2,200 tested, 88% active; AID 642, 2007;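 active means luminescence in either of two replicates above the same-plate mean plus 3 SD of the low-dose dopamine control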
D1 ag no DA – D1 receptor agonism without dopamine, confirmation, mechanism study for D1 allosteric modulator project, cell-based, HEK293 D1, CRE-luciferase, secondary assay 1 | luminescence at 10 µM | shares compounds with D1 allo mod | 1,900 tested, 0.8% active | luminescence, no dopamine; active compounds read high; in the data active means luminescence above about 3900
Isoprot counter – isoproterenol response counter-screen activity for D1 modulators. HEK293 D1 CRE-luciferase, isoproterenol EC30 counter-screen. shares compounds with D1 allo mod. 2,200 tested, 63% active. calls only at 10 µM;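 active means luminescence in either replicate above plate mean of wells with a partly effective reference agonist dose plus 3 SD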;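 further: isoproterenol raises cAMP through native beta-adrenoceptor Gs so signal bypasses D1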
* = called active by the depositor; i = inactive; nt = no result shown; + = active, no number. The entries come from a sample that favours hits as a whole.

SMILES | hDAT+cocaine | CD11b adhes enh | CD11b adhes inh | FAK inh | D1 allo mod | PTK2B oligo ant | D1 mod confirm | D1 ag no DA | Isoprot counter
COc1ccc(CC(=O)Nc2c3c(nn2-c2cccc(C)c2C)CS(=O)(=O)C3)cc1 | 0.93 | 3 | -35 | -3 | -0.16 | 0.46 | nt | nt | nt
Cc1ccccc1CN(c1ccc(C(=O)Nc2ccccc2C(=O)N2CCCC2)cc1)S(C)(=O)=O | -0.39 | -2 | -51 | 1 | nt | -0.55 | nt | nt | nt
O=C(c1ccc(S(=O)(=O)N2CCOCC2)cc1)N1CCN(c2ccc(F)cc2)CC1 | -0.05 | 0 | -15 | -5 | 3.3* | -0.54 | 5476 | 1868 | i
Cn1cccc1Cc1nnc(SCC(=O)NC2CCCCC2)n1CCc1ccccc1 | 0.94 | 1 | -9 | nt | 1.5* | nt | 5188 | 1520 | i
O=C(O)CCSCC(=O)Nc1c(C(=O)C2CC2)oc2ccccc12 | 0.094 | -3 | -18 | 0 | 8.3* | 1.4 | 14596* | nt | +
COc1cc2[nH]c(=S)n(C3CCCC3)c(=O)c2cc1OC | 0.18 | 1 | 15 | nt | 2.9* | -1.2 | 13356* | 1768 | i
C=CCOc1ccc(/C(O)=C2/C(=O)C(=O)N(CCCn3ccnc3)C2c2cccs2)cc1 (configuration not stated) | 0.33 | -3 | -9 | -1 | 1 | -0.51 | nt | nt | nt
CCO[C@@H]1OC(C(=O)N2CCN(C)CC2)=C[C@H](C(C)(C)C)[C@H]1CCCO | -0.97 | nt | nt | nt | nt | nt | nt | nt | nt
COc1ccc2nc(NC(=O)c3cnccn3)sc2c1 | 0.036 | 10 | 6 | 0 | -4.9* | -0.17 | nt | nt | nt
Cc1nn(-c2ccccc2)cc1/C=N/O | -1.2 | 0 | -11 | 5 | 4.3* | 0.75 | 7640* | nt | i
C#Cc1ccc([C@@H]2C=C(C(=O)OCC=C)O[C@H](OCc3ccc(CO)cc3)C2)cc1 | 0.6 | nt | nt | nt | nt | nt | nt | nt | nt
O=c1c2cc(Cl)ccc2[nH]c(=S)n1Cc1ccco1 | -0.25 | 7 | 12 | -1 | 2.8* | 0.47 | 9744* | 1436 | i
CCOC(=O)Cc1csc(SCc2nc3sc4c(c3c(=O)[nH]2)CCC4)n1 | 0.024 | -1 | 4 | -1 | nt | -0.12 | nt | nt | nt
COc1ccc(N2C(=O)NC(NC(=O)c3ccncc3)(C(F)(F)F)C2=O)cc1 (configuration not stated) | -1.1 | nt | nt | -2 | nt | -0.66 | nt | nt | nt
COC(=O)c1cn(-c2ccccc2)nc1C(=O)OC | 1.3 | -2 | 18 | nt | 18* | 0.81 | 20700* | 1688 | +
Cc1cc(C(F)F)n2ncc(C(=O)NC3CCCCCC3)c2n1 | -1.2 | 1 | -25 | 14 | 6.3* | -0.51 | 10720* | 1544 | +
CC(=O)Nc1ccc(Oc2cc(C#N)c(C#N)cc2N2CCCCCC2)cc1 | 2.1 | nt | nt | 5 | 4.9* | -1.9 | 8364* | 1744 | +
CC(C)CC(CO)N1CCN(C(=O)c2cccc(Cl)c2)CCC1=O (configuration not stated) | 0.02 | nt | nt | nt | nt | nt | nt | nt | nt
Clc1ccc(-n2nnnc2-c2ccccc2)cc1Cl | 0.067 | 3 | -18 | nt | 13* | -0.14 | 19112* | 1808 | +
CCOc1cccc(N(C(=O)Cc2cccs2)C(C(=O)NC2CCCCC2)c2cccn2C)c1 (configuration not stated) | 0.33 | nt | nt | 2 | nt | -1.1 | nt | nt | nt
c1ccc(-c2nnc3sc(CN4CCc5ccccc54)cn23)cc1 | 0.37 | nt | nt | 1 | 2.6* | -0.91 | 15088* | 1624 | i
CC(C)NC(=O)c1cc(-n2cnnc2)ccc1Cl | -0.23 | -4 | 9 | -3 | nt | -0.15 | nt | nt | nt
